Type in all cases: functional
Experiment [1] concerns the target Solute carrier family 2, facilitated glucose transporter member 1 (Homo sapiens) (UniProt P11166). Kind of experiment: ST_JUDE_LEISH: Cytotoxicity at 2uM final concentration against transgenic Leishmania Mexicana promastigotes LmGLUT1 that are glucose transport deficient and complemented with the human glucose transporter GLUT1. Activity is measured by DNA content using SYBR green in vitro.

Experiment [2] addresses Hexose transporter 1 (Plasmodium falciparum) (UniProt O97467). Nature of the experiment: ST_JUDE_LEISH: Cytotoxicity at 2uM final concentration against transgenic Leishmania Mexicana promastigotes LmPfHT that are glucose transport deficient and complemented with the Plasmodium falciparum hexose transporter. Activity is measured by DNA content using SYBR green in vitro.
Experiment [3] concerns the target Glucose transporter (Leishmania mexicana) (UniProt O61059). Nature of the experiment: ST_JUDE_LEISH: Cytotoxicity at 2uM final concentration against transgenic Leishmania Mexicana promastigotes LmGT2 that are glucose transport deficient and complemented with the L. Mexicana glucose transporter 2. Activity is measured by DNA content using SYBR green in vitro.

The values that follow come from ChEMBL document CHEMBL3433997, “St. Jude Leishmania screening dataset” (2016).

The inhibition is the relative decrease from the control value, in per cent.

Solute carrier family 2, facilitated glucose transporter member 1 (Homo sapiens), sequence (P11166 whole entry): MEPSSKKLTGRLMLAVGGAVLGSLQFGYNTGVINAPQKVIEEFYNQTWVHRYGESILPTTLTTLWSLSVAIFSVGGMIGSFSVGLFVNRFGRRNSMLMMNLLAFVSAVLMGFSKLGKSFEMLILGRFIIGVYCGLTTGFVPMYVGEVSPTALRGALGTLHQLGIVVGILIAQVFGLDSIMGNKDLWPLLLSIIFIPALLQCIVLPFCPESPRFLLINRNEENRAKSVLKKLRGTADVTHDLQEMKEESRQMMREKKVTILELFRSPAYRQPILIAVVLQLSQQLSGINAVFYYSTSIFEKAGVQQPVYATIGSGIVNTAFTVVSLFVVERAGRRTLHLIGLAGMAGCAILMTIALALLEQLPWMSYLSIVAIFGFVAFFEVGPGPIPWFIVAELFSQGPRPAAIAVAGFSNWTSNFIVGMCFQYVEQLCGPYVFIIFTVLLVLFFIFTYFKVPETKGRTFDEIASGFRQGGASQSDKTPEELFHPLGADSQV

As for `Cc1nnsc1C(=O)Nc1cccc(-c2cccc(-c3nc4cc(F)ccc4[nH]3)c2)c1`, the results for the inhibition in experiment [1], in experiment [2] and in experiment [3] were 0.66%, 0.05% and -2.12%, respectively.
With `Cc1cnc(-c2ccc(NC(=O)c3coc4ccc(N5CC(C)N(C)C(C)C5)cc34)cc2)o1` (stereo unspecified), the inhibition in experiment [1] is -0.6%; in experiment [2], 1.55%; in experiment [3], 0.74%.
For `Brc1ccc(Nc2nc3ccccc3nc2Nc2ccc(Br)cc2)cc1` the same measures were 9.39%, 6.78% and 9.68%.
For `CNC(=O)C1Cc2c([nH]c3cc(Br)ccc23)C2(CCN(CCc3ccccc3)CC2)N1` (stereo unspecified) the same measures were 2.01%, 0.63% and 1.83%.
In the same order, the values of `O=C(Nc1ccc(Cl)cc1)Nc1cccc(-c2cccc(-c3nc4ccccc4[nH]3)c2)c1` are 1.17%, 0.33% and -0.65%.
With `Cc1ccc(N2C(N)=NC(N)=NC2(C)C)cc1`, the inhibition turned out to be 2.52% in experiment [1], 2.98% in experiment [2] and 2.39% in experiment [3].
In the same order, the values of `O=C(NCc1ccc(C(=O)NCc2cccc3ccccc23)cc1)c1ccc(O)c(-c2ccc(Cl)c(Cl)c2)c1` are 0.64%, 2.17% and 0.96%.
In the same order, the values of `c1ccc2[nH]c(-c3ccc(-c4ccc(CN5CCN(c6ccncc6)CC5)cc4)cc3)nc2c1` are 21.3%, 15.4% and 6.31%.
In the same order, the values of `CC(C)(C)c1ccc(CN2CCC(NC(=O)c3ccc(-c4cccc(C(F)(F)F)c4)s3)CC2)cc1` are 1.56%, -0.78% and -5.64%.
Consider `O=C(CCn1c2ccccc2c2ccccc21)NN=Cc1ccco1`, for which the values for the inhibition in experiment [1], in experiment [2] and in experiment [3] were 7.25%, 5.11% and 4.19%, respectively.
For `CCN(CC)CCOc1ccc(NC(=O)c2oc3ccccc3c2C=Cc2ccccc2)cc1` the same measures were 4.92%, -0.45% and 0.81%.
In the same order, the values of `COc1ccc2nccc([C@@H](O)CN3CCC(NCc4cc5c(Cl)cc(Cl)cc5[nH]4)CC3)c2c1` are 6.83%, 5.77% and 1.13%.
